Results as given in PubChem BioAssay AID1851 (National Center for Advancing Translational Sciences (NCATS), 2009).
Hit rate of the full screen: of about 16,000 compounds, about 5,100 (32%) were called active. Not shown: some 25% with an inconclusive outcome. The list shows a part of the results. Unmarked numbers belong to inactive results. Calls follow the shape of the dose curve; as a rule, active = well fitted curve in the direction sought with a large enough effect; inconclusive = small, poorly fitted or top-dose-only effect, or effect the other way; inactive = no such curve, though single readings can be large or run the other way.
% is scaled to controls: 0 for no effect and ±100 for the full control effect.

These molecules were tested against Cytochrome P450 3A4 (Homo sapiens) (UniProt P08684) (assay: Cytochrome panel assay with activity outcomes). Conditions: recombinant CYP, pro-luciferin dealkylation, luminescence, p450-cyp3a4; series mostly up to 57.1 µM.
Chain of Cytochrome P450 3A4 (Homo sapiens) (P08684 whole entry, looked up): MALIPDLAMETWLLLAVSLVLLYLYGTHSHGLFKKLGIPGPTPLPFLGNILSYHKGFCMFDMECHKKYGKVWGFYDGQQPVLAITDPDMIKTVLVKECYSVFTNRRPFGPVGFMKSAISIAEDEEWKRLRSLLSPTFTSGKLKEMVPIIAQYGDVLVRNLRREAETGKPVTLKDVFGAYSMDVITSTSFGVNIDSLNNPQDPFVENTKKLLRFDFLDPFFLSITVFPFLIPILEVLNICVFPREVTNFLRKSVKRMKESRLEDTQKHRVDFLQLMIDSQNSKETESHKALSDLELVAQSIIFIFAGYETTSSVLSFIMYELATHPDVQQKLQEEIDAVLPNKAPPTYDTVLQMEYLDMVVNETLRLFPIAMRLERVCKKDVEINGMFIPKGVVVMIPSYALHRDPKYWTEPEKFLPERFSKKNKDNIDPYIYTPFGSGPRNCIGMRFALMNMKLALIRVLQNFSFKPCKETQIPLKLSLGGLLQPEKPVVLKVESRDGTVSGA
`CCCCNC(=O)C1CC(=O)N(CCC(C)C)C1` (configuration not stated) was tested, and the activity, negative = inhibition was 0.276% [at 11.4 µM]. For `COc1ccc([C@@H]2CC(=O)c3c(O)cc(O[C@H]4O[C@@H](CO[C@H]5O[C@@H](C)[C@@H](O)[C@@H](O)[C@@H]5O)[C@@H](O)[C@@H](O)[C@@H]4O)cc3O2)cc1O`, the AC50 was “inactive”. `CCc1c(C)sc(NC(=O)OC)c1C(N)=O` was tested, and the AC50 was “inactive”. For `c1ccc(Nc2ncncc2-c2ccoc2)cc1`, the AC50 was 2 µM (active). `CN(Cc1ccco1)c1ccnc(-c2cccnc2)n1` was tested, and the AC50 was 12.6 µM (active). For `CCCN(C(=O)Cc1nc(N)n[nH]1)C1(C(=O)Nc2ccccc2C)CCCCC1`, the AC50 was 1.12 µM (active). For `O=C(NNC(=O)c1ccccc1)C(=O)N1CCCCC1`, the AC50 was “inactive”. In the case of `Cn1c(-c2ccc(F)cc2)cnc1NCc1ccc(F)cc1`, the AC50 is reported as “inactive”. In the case of `CN1CCc2c(c3ccccc3n2C)C1`, the AC50 is reported as “inactive”. `CNC(=S)N1CCN(c2ccccc2OC)CC1` was tested, and the AC50 was 10 µM (active). In the case of `CC(C)Cc1ccc([C@H](C)C(=O)O)cc1`, the AC50 is reported as “inactive”. In the case of `O=C1C(SCCO)=C(SCCO)C(=O)c2ccccc21`, the AC50 is reported as 25.1 µM (active). For `CN(C)c1ccc(/C=C2/C(=O)N(c3ccc([N+](=O)[O-])cc3)N=C2N2CCOCC2)cc1`, the AC50 was “inactive”. With `CCOC(=O)c1c(NC(=S)NC(=O)c2cnn(CC)c2)sc2c1CCC(C)C2` (configuration not stated) the AC50 was “inactive”. For `S=C(Nc1ccccc1)N1CCCCC1`, the AC50 was “inactive”. For `CC(Sc1nc(-c2ccccc2)cc(C(F)(F)F)n1)C(=O)N1CCCCC1` (configuration not stated), the AC50 was 7.08 µM (active). In the case of `Oc1ccc(C2Nc3cccc4cccc(c34)N2)c(O)c1`, the AC50 is reported as 15.8 µM (active). `COC(=O)N[C@H](c1ccccc1)[C@@]1(C)C[C@@H]1[C@@H](C)C(=O)Nc1ccc2ccccc2c1` was tested, and the AC50 was 0.2 µM (active). For `Cc1ccc(NC(=O)CCN2C(=O)c3ccncc3C2=O)cc1`, the AC50 was 8.91 µM (active). With `Cc1cc(C)c(-c2cc([C@H](C)O/N=C\[C@@H](C)[C@H](OCc3ccccc3)C(C)C)on2)c(C)c1` the activity, negative = inhibition was -37.1% [at 11.4 µM]. In the case of `Cc1cccc(N(CC(=O)N2CCOCC2)S(C)(=O)=O)c1`, the AC50 is reported as “inactive”. For `COc1cc(C2C(C#N)=C(N)N(Nc3ccccc3)C3=C2C(=O)CC(C)(C)C3)ccc1OCc1cccc(F)c1` (configuration not stated), the AC50 was 2.51 µM (active). In the case of `Cc1cc(C(=O)OC2CCOC2=O)c2ccccc2n1` (configuration not stated), the activity, negative = inhibition is reported as -7.34% [at 11.4 µM]. In the case of `CC(=O)N(CC(O)CN(C(C)=O)c1c(I)c(C(=O)NC[C@@H](O)CO)c(I)c(C(=O)NC[C@@H](O)CO)c1I)c1c(I)c(C(=O)NC[C@@H](O)CO)c(I)c(C(=O)NC[C@@H](O)CO)c1I`, the AC50 is reported as “inactive”. `COc1ccc(-c2nc3cnc(Nc4ccccc4)nc3n(Cc3cccs3)c2=O)cc1` was tested, and the AC50 was “inactive”. `Cc1ccc(OCC(=O)NNC(=O)c2cc3ccccc3o2)cc1` was tested, and the AC50 was “inactive”. With `COc1ccc(OC)c2[nH]c(=O)c(CCNC(=O)C3CCCCC3)cc12` the AC50 was 8.91 µM (active).
